Results published in PubChem BioAssay (NCI).
This is part of a sample that, as a whole, favours compounds with a hit. Of some 79,000 tested, about 15% had one in any assay. A number with no mark means an inactive call. Active and inactive are the calls of the source. Rule as the data show it: active = growth inhibition above about 70%; inactive = the rest.

Legend:
[1] = NCI Yeast Anticancer Drug Screen. Data for the rad50 strain (AID 155);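 also: 0% = growth of vehicle-only cultures of the same strain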; conditions: S. cerevisiae rad50 strain growth inhibition, hits give high values
Summary of the method: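 Inhibition values express reduced yeast growth in compound-treated cultures relative to vehicle-treated controls.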

[2] = NCI Yeast Anticancer Drug Screen. Data for the mec2-1 strain (AID 157); conditions: S. cerevisiae mec2-1 strain, hits give high values
Summary of the method: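 Compounds were applied to mec2-1 yeast cells. Their growth was then compared with that of vehicle-treated cultures to give growth inhibition.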

[3] = NCI Yeast Anticancer Drug Screen. Data for the sgs1 mgt1 strain (AID 161);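 also: 0% = growth of cultures given vehicle only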; conditions: S. cerevisiae sgs1 mgt1 strain, hits give high values
Summary of the method: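 Percent growth inhibition was derived by comparing compound-exposed mutant yeast with vehicle-exposed cultures. The strain carries alterations in DNA damage repair.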

[4] = NCI Yeast Anticancer Drug Screen. Data for the cln2 rad14 strain (AID 165);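 also: 0% = growth equal to vehicle treated cultures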; conditions: S. cerevisiae cln2 rad14 strain, hits give high values
Summary of the method: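 Strain: cln2 rad14 yeast, altered in cell cycle control and DNA damage repair. Read-out: growth inhibition vs vehicle.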

[5] = NCI Yeast Anticancer Drug Screen. Data for the bub3 strain (AID 167); conditions: S. cerevisiae bub3 mutant strain, hits give high values
Summary of the method: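 Steps: expose the mutant yeast strain to compound; grow alongside vehicle-treated cultures; measure growth; express inhibition against the vehicle cultures.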

[6] = NCI Yeast Anticancer Drug Screen. Data for the mlh1 rad18 strain (AID 175); conditions: S. cerevisiae mlh1 rad18 strain growth inhibition, hits give high values
Summary of the method: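 A repair-deficient yeast strain is exposed to test compound, and growth is scored relative to vehicle-treated controls.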

[7] = at 5.0 µM (retest, dose inferred, filed as 0.5)
[8] = at 50.0 µM (retest, dose inferred, filed as 5.0)

SMILES | growth inhibition [1, 7] | growth inhibition [1, 8] | growth inhibition ([1]; at 50.0 µM) | growth inhibition [2, 7] | growth inhibition [2, 8] | growth inhibition ([2]; at 50.0 µM) | growth inhibition [3, 7] | growth inhibition [3, 8] | growth inhibition ([3]; at 50.0 µM) | growth inhibition [4, 7] | growth inhibition [4, 8] | growth inhibition ([4]; at 50.0 µM) | growth inhibition [5, 7] | growth inhibition [5, 8] | growth inhibition ([5]; at 50.0 µM) | growth inhibition [6, 7] | growth inhibition [6, 8] | growth inhibition ([6]; at 50.0 µM)
COc1ccc(OC)c2c(C(=O)O)c(C(C)c3ccccc3)ccc12 (stereo not given) | -1% | 70% (active) | 85.8% (active) | 3% | 73% (active) | 91.2% (active) | 2% | 64% | 91.2% (active) | 1% | 74% (active) | 96.2% (active) | -6% | 65% | 81.7% (active) | 3% | 75% (active) | 92.3% (active)
COC1=CC(=O)c2c(O)c3c(c(O)c2C1=O)C[C@](C)(O)C[C@@H]3O | 27% | 93% (active) | 84.7% (active) | 14% | 94% (active) | 79.8% (active) | 12% | 91% (active) | 85.6% (active) | 0% | 29% | 47.7% | 36% | 93% (active) | 83.8% (active) | 33% | 96% (active) | 84.5% (active)
O=[N+]([O-])c1cc2cccnc2c2ncccc12 | -8% | -15% | 63% | -43% | -18% | 41.1% | -5% | 20% | 81.2% (active) | -8% | 21% | 62.2% | -21% | -86% | 34.4% | 4% | 22% | 76.2% (active)
CN(C)c1ccc(/C=N/N=C(\C#N)[S][Sn]([Cl])([c]2ccccc2)[c]2ccccc2)cc1 | 98% (active) | 95% (active) | 97.5% (active) | 98% (active) | 96% (active) | 97.3% (active) | 98% (active) | 96% (active) | 97.5% (active) | 98% (active) | 89% (active) | 95% (active) | 98% (active) | 95% (active) | 97% (active) | 97% (active) | 96% (active) | 97.2% (active)
N#CSc1cc(SC#N)c2ccccc2c1N | 0% | -3% | 70.2% (active) | -2% | -12% | 62.9% | 3% | -9% | 57.9% | 1% | -27% | -1.2% | 19% | 28% | 81% (active) | 8% | -2% | 63.5%
O=C(CC1(O)C(=O)Nc2c(Cl)cc(Cl)cc21)c1ccc(Br)cc1 (stereo not given) | 3% | 3% | 93.1% (active) | -9% | -9% | 92% (active) | -23% | -23% | 92% (active) | -8% | -8% | 91.8% (active) | 7% | 7% | 94.3% (active) | -1% | -1% | 92.7% (active)
Cc1cccc(/C=N/Nc2cc(C)c3ccccc3n2)n1 | 10% | 89% (active) | 96.8% (active) | 10% | 96% (active) | 89.2% (active) | 16% | 96% (active) | 97.8% (active) | 5% | 86% (active) | 82.3% (active) | -5% | 95% (active) | 93.6% (active) | 14% | 96% (active) | 82.8% (active)
CCCCCCN(CCCCCC)CC(O)c1cc(-c2ccccc2)nc2c(O)cccc12 (stereo not given) | 4% | 56% | 23.7% | 7% | 73% (active) | 22.6% | -118% | 95% (active) | 93.8% (active) | 4% | 42% | 8.2% | 8% | 92% (active) | 40% | 30% | 87% (active) | 33.5%
CC(C)CCCCCCCCCCCCC(=O)NCC(=O)NC1C(C)OC(Nc2ncnc3nc[nH]c23)C(O)C1O (stereo not given) | 22% | 22% | 29.1% | 54% | 32% | 9.55% | 43% | 45% | 34.5% | 5% | 10% | 2.2% | 58% | 23% | 77.1% (active) | 52% | 35% | 19.4%
CCCCCCCCCCCC1=NCCN1CCNCCCC | 6% | 75% (active) | 36.6% | 5% | 90% (active) | 98.7% (active) | 6% | 96% (active) | 44.2% | 9% | 66% | 97.3% (active) | 4% | 79% (active) | 98.4% (active) | 11% | 92% (active) | 98.8% (active)
